The panel holds about 79,000 compounds, 15% with a hit somewhere; the sample as a whole holds those more often. Activity calls are given as the source filed them. Rule as the data show it: active = growth inhibition above about 70%; inactive = the rest. Where a SMILES comes first, the peptide text is derived from it. The star is where a group is joined. Myristoyl = CCCCCCCCCCCCCC(=O)*
Experiments:
[1] = NCI Yeast Anticancer Drug Screen. Data for the rad50 strain (AID 155);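 also: 0% = growth of vehicle-only cultures of the same strain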; settings: S. cerevisiae rad50 strain growth inhibition; at 50.0 µM; hits give high values
Procedure, shortened: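 Relative growth inhibition (compound vs vehicle) was measured in yeast with a defined repair-gene alteration.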

[2] = NCI Yeast Anticancer Drug Screen. Data for the mec2-1 strain (AID 157); settings: S. cerevisiae mec2-1 strain, at 50.0 µM, hits give high values
Procedure, shortened: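 Test agents were screened against the mec2-1 yeast strain, with defined DNA repair or cell cycle alteration. Growth was scored as inhibition against vehicle-only controls.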

[3] = NCI Yeast Anticancer Drug Screen. Data for the sgs1 mgt1 strain (AID 161);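 also: 0% = growth of cultures given vehicle only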; settings: S. cerevisiae sgs1 mgt1 strain, at 50.0 µM, hits give high values
Procedure, shortened: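 Test agents were incubated with a DNA-repair-mutant yeast strain. Growth was then read and compared against vehicle-treated controls.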

[4] = NCI Yeast Anticancer Drug Screen. Data for the cln2 rad14 strain (AID 165);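 also: 0% = growth equal to vehicle treated cultures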; settings: S. cerevisiae cln2 rad14 strain, at 50.0 µM, hits give high values
Procedure, shortened: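 Growth of compound-exposed yeast (cln2 rad14 genotype) measured and expressed as inhibition relative to vehicle.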

[5] = NCI Yeast Anticancer Drug Screen. Data for the bub3 strain (AID 167); settings: S. cerevisiae bub3 mutant strain, at 50.0 µM, hits give high values
Procedure, shortened: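 Screening used yeast with an engineered genetic alteration affecting cell cycle control. Compound-exposed cultures were compared with vehicle cultures, and reduced growth was taken as inhibition.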

[6] = NCI Yeast Anticancer Drug Screen. Data for the mlh1 rad18 strain (AID 175); settings: S. cerevisiae mlh1 rad18 strain growth inhibition; at 50.0 µM; hits give high values
Procedure, shortened: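 In this whole-cell yeast screen, a strain with altered DNA damage repair is challenged with compound, and its growth is measured against matched vehicle-treated controls.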

Measured: growth inhibition

COC(=O)c1nn(-c2ccccc2)c2nc3ccccc3c-2c1C(=O)OC
inactive: [1] 39.8% | [2] 17% | [3] 31% | [4] 18.5% | [5] 20.9% | [6] 36.5%

CC(C)CC(C)OC(=O)CC(CC(=O)OC(C)CC(C)C)C(=O)OC(C)CC(C)C (stereo unspecified)
inactive: [1] -6.8% | [2] -17.1% | [3] -13.1% | [4] 26.2% | [5] 20.9% | [6] -4.15%

CCC[n+]1ccccc1C
inactive: [1] -0.95% | [2] 19.4% | [3] -4.3% | [4] 1.35% | [5] 7.9% | [6] 3.65%

CC(=O)OCC1OC(OC(C)=O)C(NC(=S)N(C)N=O)C(OC(C)=O)C1OC(C)=O (stereo unspecified)
inactive: [1] 0.65% | [2] -8.4% | [3] -16.9% | [4] 12.4% | [5] -19.3% | [6] -40.3%

CCN(CC)C(=S)N1CCCCC1
inactive: [1] 10.2% | [2] -14.6% | [3] -14.2% | [4] -65.4% | [5] -15.9% | [6] -7.25%

COc1cc(NN=C(C#N)C#N)c(OC)cc1Cl
inactive: [1] 37.6% | [2] 11.2% | [3] 48% | [4] 23.1% | [5] 40.7% | [6] 34.7%

COc1ccc(C[n+]2ccccc2C#N)cc1OC
inactive: [1] 4.7% | [2] -13.8% | [3] -10.4% | [4] -15.8% | [5] 4.25% | [6] 3.2%

CCOC(=O)c1c(NNc2ccccc2)nc2ccccc2c1-c1ccccc1
inactive: [1] 25.1% | [2] -2.05% | [3] 11.1% | [4] 22.4% | [5] -10.3% | [6] -1.7%

C[C@@]1(N2C(=O)OC(c3ccccc3)C2=O)C(=O)N2CCS[C@@]21c1ccccc1 (stereo partly specified)
inactive: [1] 4.2% | [2] 2.6% | [3] 11.8% | [4] 11.3% | [5] 5.85% | [6] 1.25%

Cc1ccc(C2(c3ccc(C)cc3)OCC(C)(CBr)CO2)cc1
inactive: [1] -30% | [2] -1.4% | [3] -20.4% | [4] -8.5% | [5] 1.6% | [6] -14.5%

COc1cccc(C=Nc2ccc(N(C)C)cc2)c1O.COc1cccc(C=Nc2ccc(N(C)C)cc2)c1O.[Co]
inactive: [1] 31.4% | [2] 5.55% | [3] 14.6% | [4] 2.9% | [5] 8.25% | [6] -2.3%

CC(C)(C)N1CCC(=O)C1=O
inactive: [1] 23.8% | [2] 22.9% | [3] 1.85% | [4] 7.85% | [5] 5.85% | [6] 17.8%

Cc1ccc(S(=O)(=O)NCCC(=O)O)cc1
inactive: [1] -1.75% | [2] -11.1% | [3] -9.65% | [4] -9.3% | [5] -3.3% | [6] -4.85%

Cc1cc(C)nc(C)c1.[Cl-].[Cl-].[Cl-].[Cl-].[Pt+2]
inactive: [1] 8.9% | [2] 9.25% | [3] -7.5% | [4] 7.4% | [5] 2.6% | [6] 7.1%

O=[N+]([O-])c1cccc(N=Nc2ccccc2)c1
inactive: [1] -4.25% | [2] -10.3% | [3] -22.3% | [4] 18.7% | [5] -21.6% | [6] -0.95%

Brc1c2ccccc2cc2ccccc12
inactive: [1] 22% | [2] 29.8% | [3] 25% | [4] -8.8% | [5] 63.4% | [6] 42.6%

O=C(Nc1c(Cl)cccc1Cl)Nc1c(Cl)cccc1Cl
inactive: [1] -0.95% | [2] -4.85% | [3] 21.1% | [4] 6.7% | [5] 16.8% | [6] 10.9%

N#CCN1CCOCC1
inactive: [1] 31.5% | [2] -1.55% | [3] 4.45% | [4] 15.2% | [5] 10.2% | [6] 27.1%

O=C(O)CSc1nc2c(Cl)c(Cl)c(Cl)cc2[nH]1
inactive: [1] -11.7% | [2] -14.1% | [3] 2% | [4] 1.6% | [5] 13.2% | [6] -9.9%

COC(=O)C1CCC(=O)C(Sc2ccccc2)C1 (stereo unspecified)
inactive: [1] 25.1% | [2] -11.9% | [3] 18.4% | [4] 6% | [5] 32.1% | [6] 28.4%

O=C1NC(O)c2cccc(F)c2O1 (stereo unspecified)
inactive: [1] 20.4% | [2] 6.3% | [3] 43.4% | [4] 31.5% | [5] 6.7% | [6] 58.9%

CCCC(=O)Oc1ccc(C(C)(C)C)cc1C
inactive: [1] -5.65% | [2] -19.1% | [3] 3.4% | [4] -19.3% | [5] -0.5% | [6] -8.6%

COCc1ccc(C(C)(C)CC(C)(C)C)cc1
inactive: [1] 32.6% | [2] 8.4% | [3] -0.1% | [4] 13.6% | [5] -0.45% | [6] -1.3%

CC1(C)Cc2c(oc3ncnc(N)c23)CS1
inactive: [1] -10.3% | [2] -14.1% | [3] -8.8% | [4] -4.75% | [5] -4.65% | [6] 9.2%

C/C=C\c1ccc(OCCOC(C)=O)c(OC)c1
inactive: [1] 12% | [2] -13.6% | [3] -3.4% | [4] -28.2% | [5] -9.95% | [6] -15.8%

OCC1OC(O)C(CO)OC1O (stereo unspecified)
inactive: [1] 16.1% | [2] -5.2% | [3] 3.7% | [4] 40.2% | [5] 22.2% | [6] -5.2%

O=C(Cc1ccccc1)NS(=O)(=O)c1ccccc1
inactive: [1] 5.15% | [2] -5.8% | [3] -12.3% | [4] 9.15% | [5] -3.95% | [6] 4.2%

O=C(CCl)Nc1cc(Cl)c(Cl)cc1Cl
inactive: [1] 32.4% | [2] 21.8% | [3] 58.1% | [4] 2.75% | [5] 64.8% | [6] 37%

CC(=O)Nc1ccc(S(=O)(=O)Nc2c(N)[nH]c(=S)[nH]c2=O)cc1
inactive: [1] 14% | [2] 3.9% | [3] 1.25% | [4] -3.75% | [5] 9.5% | [6] 9.45%

CCN(CC)Cc1cc(Nc2c3ccc([N+](=O)[O-])cc3nc3ccc(OC)cc23)ccc1O
inactive: [2] 60.4% | [3] 56% | [4] 54.5% | [5] 53.9% | [6] 65.3%
active: [1] 83.3%

CCCCCCCC(C(=O)O)C(=O)O
inactive: [1] -2.1% | [2] 0.4% | [3] 10.3% | [4] 10.3% | [5] -2.5% | [6] 11.5%

O=c1c2cc([N+](=O)[O-])ccc2[nH]n1Cc1ccccc1Cl
inactive: [1] -0.1% | [2] 12.3% | [3] -3.8% | [4] 14.9% | [5] 6.6% | [6] -4.45%

CCCCCC(=O)NC(=S)Nc1nn[nH]n1
inactive: [1] -38.8% | [2] -50.7% | [3] -39.1% | [4] -8.4% | [5] -25.3% | [6] -47.1%

CSc1ncnc2c1ncn2CCC(=O)O
inactive: [1] -33.9% | [2] 11.4% | [3] -42.1% | [4] 8.8% | [5] -13.9% | [6] -19.4%

CCCCCCCCCCCCCC(=O)NCC(=O)NC(C)C(=O)NC(CCCNC(=N)N)C(=O)NC(C)C(=O)NC(CO)C(=O)NC(C(=O)NC(CC(C)C)C(=O)NC(CO)C(=O)NCC(=O)NCC(=O)NC(CCC(=O)O)C(=O)NC(CC(C)C)C(=O)NC(CC(=O)O)C(=O)NC(CCCNC(=N)N)C(=O)NC(Cc1c[nH]c2ccccc12)C(=O)NC(Cc1ccc(O)cc1)C(N)=O)C(C)C (stereo unspecified) (Myristoyl-GARASVLSGGELDRWY-NH2; configuration not given here)
inactive: [1] -4% | [2] -6.9% | [3] -12.7% | [4] 8.8% | [5] -40.4% | [6] -6.5%

Cn1c(=O)c2c(nc(CCC(N)=O)n2C)n(C)c1=O
inactive: [1] -1.35% | [2] -20.9% | [3] 8.25% | [4] -14.8% | [5] 11.8% | [6] 12.7%

C=CCOC(=O)C1CC=CCC1C(=O)OCC=C (stereo unspecified)
inactive: [1] -17.6% | [2] -26.9% | [3] -17.9% | [4] -15.2% | [5] -3.95% | [6] -9.8%

O=C(NCC1=NCCN1)c1ccccc1
inactive: [1] 2.3% | [2] -2.7% | [3] -13.7% | [4] 12% | [5] 6.45% | [6] 10.7%

CC(C)(Cc1ccccc1)NC1=NCCO1
inactive: [1] -31.9% | [2] -18.8% | [3] -17.6% | [4] -6.2% | [5] -12.2% | [6] -2.6%

O=[N+]([O-])c1cc2c(cc1Br)C1C(C3C2C2(Cl)C(Cl)=C(Cl)C3(Cl)C2(Cl)Cl)C2(Cl)C(Cl)=C(Cl)C1(Cl)C2(Cl)Cl (stereo unspecified)
inactive: [1] 31.7% | [2] 5.4% | [3] 24.6% | [4] 11.8% | [5] 11.2% | [6] 8.1%

C[n+]1cccc2c(=O)c3ccccc3oc21
inactive: [1] 0.8% | [2] -14.5% | [3] -6.25% | [4] -17.9% | [5] 4.65% | [6] -20.2%

From PubChem BioAssay (NCI)
